These results are taken from PubChem BioAssay (NCI).

This is part of a sample that, as a whole, favours compounds with a hit. Of some 83,000 tested, about 20% had one in any assay.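 Treatment: one concentration, 48 hours, 96-well format. Scoring: percent growth, with anything below 10 considered active.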 Values without a mark were called inactive. The source made the active and inactive calls.

What all share (experiment): NCI-60 one-dose screen, 48 h (100 = growth as untreated, 0 = no growth, -100 = all killed)
Details in all cases: 10 µM unless noted

Test [1] has as its system HCT-15 colon.
For test [2], the system named is HT29 colon.
The subject of test [3] is SNB-75 CNS.
In test [4] the test system is SNB-19 CNS.
The test system of test [5] is U251 CNS.
Test [6] has as its system PC-3 prostate.
The subject of test [7] is SK-MEL-5 melanoma.
Test [8] concerns UACC-62 melanoma.
Test [9] deals with LOX IMVI melanoma.
The test system of test [10] is SK-MEL-28 melanoma.
Test [11] concerns EKVX NSCLC.
Test [12] has as its system SN12C renal.
The subject of test [13] is UO-31 renal.
Test [14] deals with TK-10 renal.
Test [15] deals with ACHN renal.
Test [16] concerns CAKI-1 renal.
The subject of test [17] is A498 renal.
The test system of test [18] is CCRF-CEM leukemia.
Test [19] has as its system MOLT-4 leukemia.

For the compound `Oc1ccc(C(c2ccc(O)cc2)C(Cl)(Cl)Cl)cc1`, the growth in [1] is 93.4%; in test [2], 110%; in [3], 66.4%; in test [4] it was 99.9%; in test [5] it was 106%; in test [6] it was 75.2%. For the same compound, the growth was 100% in [7]; 79.8% in [8]; 87.6% in [9]; 113% in test [10]; 82.5% in test [11]; 84.8% in [12]. Besides, the growth in test [13] is 75.3%; in [14], 105%; in test [15], 92.3%; in test [16], 105%; in test [17], 87.5%; in test [18], 76.5%. In test [19], the growth is 70.5%.
Take `C[C@@H](NC(=O)c1ncnc(N)c1Cl)c1ncc(C(=O)Nc2cc(C(F)(F)F)c(Cl)cn2)s1`: the growth in test [1] was 86.4%; in [2], 20.1%; in test [3], 103%; in [4], 94.7%; in [5], 75.9%; in [6] it was 93.7%. Besides, the growth in test [7] is 51.2%; in [8], -0.831% (active); in [9], 36.5%; in [10], 9.63% (active); in [11], 101%; in [12], 82.6%. Besides, the growth was 52.8% in test [13]; 77.4% in test [14]; 74.5% in test [15]; 74.2% in test [16]; 59.6% in test [17]; 70.8% in [19].
Turning to `C[C@@H](Oc1cc(-n2cnc3ccc(CN4CCN(C)CC4)cc32)sc1C(N)=O)c1ccccc1C(F)(F)F`, the growth in test [1] is 6.53% (active); in test [2] it was 4.62% (active); in test [3] it was -5.55% (active); in [4], 26.1%; in test [5] it was 29.1%; in test [6] it was 32.9%. The growth in test [7] is 4.6% (active); in test [8], 51.1%; in [9], 4.53% (active); in test [10], 38%; in test [11], 38.9%; in test [12], 15.6%. Further, the growth in test [13] is 16.6%; in test [14], 52.2%; in test [15], 31.1%; in test [16] it was 28.3%; in test [17], -23% (active); in [19], -7.58% (active).
Consider `CN1CC[C@H](c2c(O)cc(O)c3c(=O)cc(-c4ccccc4Cl)oc23)[C@H](O)C1`, for which the growth in [1] was 4.15% (active); in test [2], -19.8% (active); in [3], -59.7% (active); in test [4], 10.1%; in [5], 5.78% (active); in test [6] it was -4.62% (active). The growth in test [7] is -19% (active); in test [8], -49.6% (active); in test [9] it was 4.81% (active); in test [10] it was -29.4% (active); in [11] it was 0.266% (active); in test [12], 10.4%. The growth is -14.1% (active) in [13]; -0.739% (active) in test [14]; 4.43% (active) in [15]; 10.1% in [16]; -54.2% (active) in test [17]; 1.35% (active) in test [19].
Turning to `COc1cc(Nc2ncc(F)c(Nc3ccc4c(n3)N(COP(=O)(O)O)C(=O)C(C)(C)O4)n2)cc(OC)c1OC`, the growth in [1] is 21.4%; in test [2] it was -0.77% (active); in test [3], -95.5% (active); in test [4], 31.4%; in test [5] it was 29.5%; in test [6], 33.5%. For the same compound, the growth in test [7] is 43.8%; in test [8] it was 18.8%; in [9], -69% (active); in [10], 45.6%; in test [11] it was 32.7%; in [12], 22.8%. Also, the growth is -23.9% (active) in test [13]; -43.8% (active) in test [14]; 6.43% (active) in test [15]; -54.1% (active) in test [16]; -70.9% (active) in [17]; 29.6% in test [19].
Consider `Cc1nc(Nc2n[nH]c3c2CN(C(=O)N[C@H](CN(C)C)c2ccccc2)C3(C)C)c2sccc2n1`, for which the growth in test [1] was 20%; in test [2], -29.6% (active); in test [3] it was -80% (active); in test [4], 0.125% (active); in test [5], -22.7% (active); in test [6], -10% (active). Moreover, the growth was -84.9% (active) in [7]; -87% (active) in test [8]; -41.3% (active) in test [9]; -33.7% (active) in [10]; 12.9% in [11]; -6.2% (active) in test [12]. Further, the growth was -11.3% (active) in test [13]; -30.1% (active) in [14]; 3.72% (active) in test [15]; -5.88% (active) in test [16]; -72.9% (active) in test [17]; -0.869% (active) in test [19].
Regarding `CN(C[C@@H]1COCCO1)S(=O)(=O)Nc1ccc2ccc3ncc(-c4cnn(C)c4)cc3c(=O)c2c1`, the growth in test [1] is 26%; in [2] it was 51.3%; in test [3], 13.6%; in test [4] it was 80.7%; in test [5], 37.4%; in test [6] it was 45.6%. Moreover, the growth in [7] is 36%; in test [8], 36.2%; in test [9], 30.1%; in test [10] it was 59.7%; in test [11] it was 52.9%; in test [12] it was 38.9%. The growth was 8.44% (active) in [13]; 37.2% in test [14]; 22.2% in test [15]; 7.99% (active) in test [16]; -19% (active) in test [17]; 21.1% in test [19].
